For 81 compounds, inhibition results are on record in PubChem BioAssay AID2661 (Broad Institute, 2010).

The campaign covered roughly 320,000 compounds. About 240 (0.075%) were called active.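 Rule for the calls: active = inhibition at or above 25%, using the most active replicate where run in duplicate; inactive = inhibition below 25%.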 This excerpt belongs to a sample that is enriched for actives.

The target of this assay is Serine/threonine-protein kinase 33 (Homo sapiens) (UniProt Q9BYT3). The assay is described as follows: STK33 phosphorylation of MBP blockers – biochemical, ADP-Glo luminescence, homogeneous, cell-free, primary screen (AID 2661). As to conditions: purified STK33, MBP phosphorylation, at 10 µM, active compounds read high. In general terms: ADP-Glo first removes unused ATP, then detects ADP through luciferase.
Sequence of Serine/threonine-protein kinase 33 (Homo sapiens) (Q9BYT3 whole entry, looked up): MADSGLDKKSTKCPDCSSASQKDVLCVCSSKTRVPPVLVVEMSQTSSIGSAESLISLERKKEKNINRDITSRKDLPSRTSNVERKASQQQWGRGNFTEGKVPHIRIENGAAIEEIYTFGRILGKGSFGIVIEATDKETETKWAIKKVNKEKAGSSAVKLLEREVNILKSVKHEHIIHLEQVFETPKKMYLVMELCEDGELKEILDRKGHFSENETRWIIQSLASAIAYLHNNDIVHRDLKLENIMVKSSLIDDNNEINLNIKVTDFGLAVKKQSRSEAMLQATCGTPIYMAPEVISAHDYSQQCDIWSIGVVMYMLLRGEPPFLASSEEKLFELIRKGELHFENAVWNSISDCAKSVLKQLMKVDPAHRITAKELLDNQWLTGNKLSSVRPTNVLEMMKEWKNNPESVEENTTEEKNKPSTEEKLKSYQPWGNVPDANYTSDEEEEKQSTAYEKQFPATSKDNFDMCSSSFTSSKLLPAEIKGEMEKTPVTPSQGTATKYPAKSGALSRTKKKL
By inhibition is commonly meant the relative decrease from the control value, in per cent. Take `O=C(Cn1cc(C(F)(F)F)ccc1=O)Nc1ccc2c(c1)OCCO2`: the inhibition is -0.216% (inactive). Take `O=C(CN1C(=O)c2ccc([N+](=O)[O-])cc2C1=O)Nc1nnc(C2CC2)s1`: the inhibition is -0.729% (inactive). On to `CC1CC(=NNC(=O)C2COc3ccccc3O2)CC(C)(C)C1` (stereo unspecified), for which the inhibition was -2.29% (inactive). Take `Cc1cccc(NC(=S)Nc2ccc3cn[nH]c3c2)c1`: the inhibition is 11.6% (inactive). For `CC(C)n1cnc2c(Nc3cccc(Cl)c3)nc(N(CCO)CCCO)nc21`, the inhibition is 55.5% (active). Take `Fc1ccc2cnc(-c3ccccc3)cc2c1`: the inhibition was -0.562% (inactive). Consider `COCCN(CCOC)S(=O)(=O)NC[C@H]1O[C@@H](n2cnc3c(N)ncnc32)[C@H](O)[C@@H]1O`, for which the inhibition was -0.284% (inactive). The value for `COc1cc(OC)cc(-c2sc3ccc(OC)cc3c2-c2ccc3cc[nH]c3c2)c1` was 1.63% (inactive); that for `CC(C)Cn1c(SCC(=O)Nc2ccc(Cl)cc2F)nc(O)cc1=O` was -0.953% (inactive); that for `CN(CC(=O)Nc1ccc(C(N)=O)cc1)S(=O)(=O)c1ccc2c(c1)OCCO2` was -0.492% (inactive).

Consider `O=C(COC(=O)CSc1ccccc1)Nc1ccc(F)cc1F`, for which the inhibition is -1.54% (inactive). On to `COc1cc(OC)cc(-c2cc3ccc(F)cc3cn2)c1`, for which the inhibition was 1.46% (inactive). The value for `CCN(CC(=O)NCc1ccc(F)cc1)S(=O)(=O)c1ccc(Cl)s1` was 0.0366% (inactive); that for `COc1cc(OC)cc(C(=O)NNC(=O)Cc2cccs2)c1` was -0.657% (inactive); that for `CCC(CO)Oc1cc(NCc2ccccc2)c2ncn(C3CCCC3)c2c1` (stereo unspecified) was 3.27% (inactive). The value for `Cc1ccc(S(=O)(=O)Nc2ccc(F)c(S(=O)(=O)N3CCOCC3)c2)cc1` was -2.74% (inactive).

As for `C[C@H](CO)N1C[C@H](C)[C@H](CN(C)C(=O)Nc2ccc(C(F)(F)F)cc2)Oc2c(NC(=O)c3ccncc3)cccc2C1=O`, the inhibition is -1.64% (inactive). On to `CC(=O)c1c(C)[nH]c(C(=O)COC(=O)c2cccs2)c1C`, for which the inhibition was -3.01% (inactive). The value for `CCOC(=O)C1CCN(C(=O)CN2C(=O)NC(C)(c3ccc4cc(OC)ccc4c3)C2=O)CC1` (stereo unspecified) was -0.656% (inactive); that for `CCCCCCSc1ccc(-c2nc3ccc(Cl)cn3c2NCc2ccccc2)cc1` was -0.955% (inactive). The value for `C=CC[C@@H](CC(=O)N[C@@H](CO)Cc1ccccc1)C(=O)N[C@H](COC(=O)[C@H](CC=C)CC(=O)OC(C)(C)C)Cc1ccccc1` was -0.409% (inactive).

With `O=C(CNC(=O)c1n[nH]c2ccccc12)Nc1cc(Cl)ccc1Cl`, the inhibition was 1.57% (inactive). With `CC(C)NC(=O)Nc1cccc2c1O[C@H](CN(C)S(=O)(=O)c1cccs1)[C@@H](C)CN([C@H](C)CO)C2=O`, the inhibition was -0.082% (inactive).

`O=C(COC(=O)c1cc(S(=O)(=O)N2CCOCC2)ccc1F)NC1CC1`: the inhibition was -1.08% (inactive). The value for `Cc1ccc(C2(C)NC(=O)N(CC(=O)N3CC(=O)Nc4ccccc43)C2=O)cc1` (stereo unspecified) was -1.43% (inactive); that for `COc1cc(OC)cc(C(=O)NCC(=O)OCC(=O)NC(C)CCc2ccccc2)c1` (stereo unspecified) was -0.78% (inactive); that for `C[C@H](CO)N1C[C@H](C)[C@@H](CN(C)C(=O)NC2CCCCC2)Oc2ccc(NC(=O)c3ccncc3)cc2C1=O` was 0.225% (inactive). The figure for `Cc1ccc(C)c(S(=O)(=O)N2CCN(c3ncnc4sccc34)CC2)c1` is -3.05% (inactive). The value for `O=C(COc1ccccc1F)Nc1nc(-c2ccccn2)cs1` was -1.01% (inactive).

Turning to `Cc1ccc(NC(=O)Cn2cnc3c(OCc4ccccc4)ncnc32)cc1C`, the inhibition was -0.221% (inactive). Turning to `CC(C)(C)OC(=O)C[C@@H]1C/C=C\C[C@@H](CC(=O)N[C@@H](CO)Cc2ccccc2)C(=O)N2CCC[C@H]2COC1=O`, the inhibition was -0.177% (inactive). Regarding `O=C(NCc1ccc2c(c1)OCO2)c1cc([N+](=O)[O-])ccc1N1CCOCC1`, the inhibition was 0.302% (inactive).

For `COc1ccc(Br)cc1CN(C)C(=O)C1CC(=O)N(C2CCCC2)C1` (stereo unspecified), the inhibition was -1.57% (inactive). With `Cc1cc(NC(=O)CSc2ncc(C(F)(F)F)cc2Cl)no1`, the inhibition was -0.4% (inactive).

In the case of `COc1ccc(C(=O)O)cc1S(=O)(=O)NC1CCN(Cc2ccccc2)CC1`, the inhibition was -0.986% (inactive). As to `COc1cc(N=Cc2c(O)[nH]c3ccccc23)cc(OC)c1OC`, the inhibition was 58.4% (active). For the compound `Cc1cccc(C(=O)OCC(=O)NC(C)C2CC3CCC2C3)c1O` (stereo unspecified), the inhibition is -0.0496% (inactive).

With `CC1(C)CC[C@@]2(C(=O)O)C(C1)C1=CCC3[C@@]4(C)CC[C@H](O)C(C)(C)C4CC[C@@]3(C)[C@]1(C)C[C@H]2O` (stereo partly specified), the inhibition was -0.618% (inactive). Turning to `Cc1occc1C(=O)Nc1cccc(S(=O)(=O)N2CCOCC2)c1`, the inhibition is -0.0898% (inactive). With `CCOc1cc(/C=C2\SC(N3CCCC(C)C3)=NC2=O)ccc1O` (stereo unspecified), the inhibition was 26.4% (active). For `CN=C(Nc1cccc(S(=O)(=O)N2CCOCC2)c1)c1ccccc1`, the inhibition is -1.05% (inactive). The figure for `C=CC[C@@H](CC(=O)N[C@H](CO)Cc1ccccc1)C(=O)N[C@H](C)COC(=O)[C@@H](CC=C)Cc1ccc(F)cc1` is -1.41% (inactive); for `COc1ccc(CCNC(=O)COC(=O)c2cnc(Cl)c(Cl)c2)cc1` it is 0.375% (inactive). The value for `CN(CCc1ccccc1)C(=O)c1cccc(NC(=O)Cc2ccc([N+](=O)[O-])cc2)c1` was 0.236% (inactive).

For `C[C@H](CO)N1C[C@H](C)[C@@H](CN(C)S(=O)(=O)c2ccc(F)cc2)Oc2ccc(NC(=O)CCC(F)(F)F)cc2C1=O`, the inhibition was -3.43% (inactive). Take `COc1ccc(-n2cnc3cc(C(=O)NC4CCCC4)ccc32)cc1`: the inhibition was -0.505% (inactive). The figure for `O=C1N[C@@H](c2ccccc2)COC(=O)[C@H](Cc2ccc(F)cc2)C/C=C\C[C@@H]1CC(=O)N(CCO)Cc1ccccc1` is 0.44% (inactive).

On to `C=CCC[C@H](Cc1ccc(F)cc1)C(=O)OC[C@@H](Cc1c[nH]c2ccccc12)NC(=O)[C@H](CC=C)CC(=O)N[C@H](CO)Cc1ccccc1`, for which the inhibition is -0.577% (inactive). The value for `O=C1NC(Cc2ccc(O)cc2)c2nc3ccc(Cl)cc3c(=O)n2-c2ccccc21` (stereo unspecified) was -0.58% (inactive); that for `C=CCC[C@@H](Cc1ccc(F)cc1)C(=O)O[C@H](CNC(=O)[C@H](CC=C)CC(=O)N(CCO)Cc1ccccc1)c1ccccc1` was -2.71% (inactive); that for `COc1ccc2sc(-c3ccc(S(C)(=O)=O)cc3)c(-c3ccc(C(N)=O)cc3)c2c1` was 0.996% (inactive).

For `COc1ccc(OC)c(NC(=O)COC(=O)Cc2ccsc2)c1`, the inhibition is 0.647% (inactive). As to `COc1ccc(C(=O)COC(=O)c2c(C)noc2C)cc1Cl`, the inhibition is 0.472% (inactive).

`O=C(Nc1ccccc1-c1nnn(CC(=O)N2CCN(c3ccccc3)CC2)n1)c1cccs1`: the inhibition was -0.118% (inactive). Consider `CC(=O)C(CC(=O)N1CCCC1)C(=O)Nc1ccc(Cl)cc1` (stereo unspecified), for which the inhibition was -0.972% (inactive). The figure for `O=C(Nc1cccc(S(=O)(=O)N2CCOCC2)c1)C12CC3CC(CC(C3)C1)C2` is -0.903% (inactive). The figure for `COc1ccc(C(=O)NC2CC2)cc1OC1CCN(Cc2cnn(C)c2)CC1` is 0.281% (inactive); for `COc1ccc2nc3n(c(=O)c2c1)-c1ccc(Cl)cc1C(=O)NC3Cc1ccccc1` (stereo unspecified) it is 0.119% (inactive).

As for `CCC(CO)Oc1cc(NC(=O)c2ccc(Cl)cc2)c2ncn(C(C)C)c2c1` (stereo unspecified), the inhibition is -0.728% (inactive). The value for `Cn1c(N)c(C(=O)COC(=O)c2ccc3ccccc3c2)c(=O)n(C)c1=O` was -1.35% (inactive). The figure for `CC1CCCCC1NCC(=O)Nc1ccccc1C(=O)Nc1ccccc1` (stereo unspecified) is 0.481% (inactive); for `COc1ccc2nc3n(c(=O)c2c1)-c1cc(C)ccc1C(=O)NC3Cc1ccc(O)cc1` (stereo unspecified) it is -0.57% (inactive). Consider `O=C(N[C@@H]1C/C=C\C[C@@H](CC(=O)N(CCO)Cc2ccccc2)C(=O)N[C@H](Cc2ccccc2)COC1=O)OCC1c2ccccc2-c2ccccc21`, for which the inhibition is -2.32% (inactive). For the compound `Cc1ccc(NC(=O)c2ccc(Cl)nc2)cc1S(=O)(=O)N1CCOCC1`, the inhibition was -0.219% (inactive). Turning to `O=C(OCCN1C(=O)c2ccccc2C1=O)[C@@H]1CC(O)CN1S(=O)(=O)c1ccccc1[N+](=O)[O-]` (stereo partly specified), the inhibition is -1.85% (inactive). Regarding `COc1ccc(CNc2nc(NCc3ccc(OC)cc3)c3ncn(C4CCCC4)c3n2)cc1`, the inhibition was -0.00506% (inactive). The figure for `O=C(CSc1nc2ccccc2c(=O)n1-c1ccccc1F)N1CCOCC1` is -0.216% (inactive); for `CC(=O)NC(CC(=O)Nc1ccc(S(=O)(=O)N2CCOCC2)cc1)c1ccccc1` (stereo unspecified) it is 2.28% (inactive). `CC1CN(C(=O)c2ccc([N+](=O)[O-])s2)CC(C)O1` (stereo unspecified): the inhibition was -2.19% (inactive).

With `O=C(COC(=O)c1cccnc1Cl)NC12CC3CC(CC(C3)C1)C2`, the inhibition is -1.76% (inactive). The figure for `COc1ccc(-c2oc3ncn(Cc4ccco4)c(=N)c3c2-c2ccc(OC)cc2)cc1` is 0.0388% (inactive); for `CCN(c1ccccc1)S(=O)(=O)c1ccc(C(=O)Nc2ccccc2OC)cc1` it is -0.186% (inactive). With `CCOc1cc(/C=C2\SC(N3CCCCC3)=NC2=O)ccc1O`, the inhibition was 8.65% (inactive). `Cc1ccccc1NC(=O)CSC(=O)c1ccccc1`: the inhibition is -0.158% (inactive).

Consider `CC1CCCCC1NC(=O)Cn1cnc2c1c(=O)n(C)c(=O)n2C` (stereo unspecified), for which the inhibition was 1.66% (inactive). The figure for `COc1ccc(C(=O)COC(=O)C(O)c2ccccc2)c(OC)c1` (stereo unspecified) is -0.118% (inactive); for `CCOC(=O)[C@H]1[C@H]2COc3cc(OC)ccc3[C@@H]2N2C(=O)CN(Cc3ccc(Cl)cc3)C(=O)[C@@]12C` it is 0.914% (inactive); for `COc1ccc(-c2c(C#Cc3ccsc3)c3cc(-c4ccc(CN5CCOCC5)cc4)ccc3n2C)cc1` it is -0.0231% (inactive). For `Cc1ccc(C(=O)Nc2ccc3c(c2)OCCO3)cc1S(=O)(=O)N1CCOCC1`, the inhibition was -0.304% (inactive). The figure for `CCOc1ccc(Br)cc1S(=O)(=O)Nc1ccc(S(=O)(=O)Nc2cc(C)on2)cc1` is -0.663% (inactive); for `Cn1cncc1C#Cc1c(-c2ccsc2)sc2ccccc12` it is 0.202% (inactive).
